In PubChem BioAssay AID1794842 (National Center for Advancing Translational Sciences (NCATS), 2023):
The whole screen tested about 2,800 compounds, of which fewer than 10 were called active. Calls follow the shape of the dose curve; as a rule, active = well fitted curve in the direction sought with a large enough effect; inconclusive = small, poorly fitted or top-dose-only effect, or another doubt; inactive = no such curve, though single readings can be large or run the other way. Only a sample is shown.

biological target: Metallo-beta-lactamase type 2 (Klebsiella pneumoniae) (UniProt C7C422); assay: qHTS to identify inhibitors of the New Delhi Metallo-beta-lactamase (NDM): Meropenem screen against the machine-based learning selections.; conditions: Purified NDM-1, meropenem hydrolysis, absorbance 300 nm; series mostly up to 38.4 µM
Sequence (C7C422 whole entry, looked up): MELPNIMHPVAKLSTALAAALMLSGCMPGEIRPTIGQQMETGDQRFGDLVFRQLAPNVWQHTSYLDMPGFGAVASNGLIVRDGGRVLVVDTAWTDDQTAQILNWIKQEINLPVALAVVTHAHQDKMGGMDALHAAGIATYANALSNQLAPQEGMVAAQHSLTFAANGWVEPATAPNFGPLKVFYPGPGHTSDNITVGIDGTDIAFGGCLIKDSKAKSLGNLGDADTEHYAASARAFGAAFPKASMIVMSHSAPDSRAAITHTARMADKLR
Source text: Assay Submitter (PI): James Inglese Ph.D., Patricia Dranchak Ph.D., Mahesh Aitha Ph.D. Assay Development and Screening Technology Laboratory (ADST) National Center for Advancing Translational Sciences (NCATS), Rockville, MD National Institute of Health (NIH), Bethesda, Maryland The metallo-beta-lactamases (MBL) are a main antibiotic resistance mechanism evolved by bacteria. There is an urgent clinical need for MBL inhibitors to mitigate this growing threat. To support a machine-based learning study, qHTS has been used to experimentally test inhibitors identified by prediction tools.
PROTOCOL TABLE (as described by Inglese et al., 2007) SEQUENCE No. (e.g., 1, 2, 3, etc.); […] (e.g., enzyme, Incubation, Reagent, etc.); VALUE; DESCRIPTION Primary Screen 1; NDM-1; 4 uL of 3 nM enzyme [2 nM final] in 50 mM HEPES (pH 7.0), 1 uM […], 0.01% Tween20; Use BioRaptr to dispense into two sets of Aurora black, clear bottom high base 1536-well plates 2; Compounds; 23 nL; Use Pin Tool (Wako) to transfer DMSO control and library compounds in DMSO 3; Incubate; >30 min 4a; Reagent; 2 uL of 50 uM nitrocefin [16.7 uM final] to one set of assay plates 4b; Reagent; 2 uL of 150 uM meropenem [50 uM final] to second set of assay plates 5a; Incubate; 15 min 5b; Incubate; 30 min 6a; Detector; Absorbance at 485 nm (bandwidth = 5 nm, 25 flashes/well) on Tecan Infinity 6b; Detector; Absorbance at 300 nm (bandwidth = 5 nm, 25 flashes/well) on Tecan Infinity NOTES (numbers refer to sequence above) 1; Column 1 of each plate received assay buffer without enzyme and columns 2-48 received enzyme for a final assay concentration of 2 nM. 2; Control plate contained DMSO in columns 1, 2, 3, and 4. 3; Compound interaction with enzyme. 4; Nitrocefin and meropenem substrates were prepared in the same assay buffer as step 1 for a final assay concentration of 16.7 uM and 50 uM, respectively, and added to all wells across respective sets of assay plates. 5; Default reader settings were applied for absorbance read at 485 nm (nitrocefin) or 300 nm (meropenem), bandwidth = 5 nm, 25 flashes/well. References: Inglese J, Shamu CE, Guy RK. 2007. Reporting data from high-throughput screening of small-molecule libraries. Nat Chem Biol. doi:10.1038/nchembio0807-438 Yasgar A, Shinn P, Jadhav A, Auld D, Michael S, Zheng W, Austin CP, Inglese J, Simeonov A. 2008. Compound Management for Quantitative High-Throughput Screening. J Lab Autom 13:79 - 89. doi:10.1016/j.jala.2007.12.004

outcome, inactive:
COc1ccc(C(=O)NC[C@H]2O[C@@H](CC(=O)N3CCN(c4ccccc4OC)CC3)[C@H](O)[C@@H]2O)cc1
COc1ccc(CN2C(=O)[C@@H]3C[C@@H](O)CN3C3(CN(C4CCC4)C3)C2=O)cc1
O=C(Cc1ccccc1Cl)N1CCC(Cc2nc(-c3ccc(F)cc3)no2)CC1
Cc1[nH]c2c(c1C(=O)N1CCCC(CCc3ccc(F)cc3)C1)C(=O)CCC2 (stereo not given)
O=C(c1ccccc1Cl)N1CCC2(CC1)Cc1ccccc1NC2=O
Cc1ccc(C(=O)NC2CCN(c3cn[nH]c(=O)c3)CC2)cc1C
O=C(NC1CCCCC1)O[C@@H]1CO[C@H]2[C@@H]1OC[C@@H]2NS(=O)(=O)c1ccc(Cl)cc1
O=C(Nc1ccc(C2(C(=O)NCc3ccco3)CCCCC2)cc1)C1CC1
CN1Cc2ccc(NCc3ccccc3)nc2C(C)(C(=O)NCCc2cnc[nH]2)C1 (stereo not given)
CN1c2cccnc2CN(Cc2cccc(Cl)c2)CC[C@H]1CO
COc1ccc2nc(C[C@@H]3C[C@@H](C(C)C)[C@H](CNC(=O)Nc4ccc(F)cc4)C=C3C)[nH]c2c1
COc1ccc(C(=O)N2C[C@@H]3OCC(=O)N(Cc4nccn4C)[C@@H]3C2)cc1
COc1ccccc1CN1CC(c2noc(-c3ccc(C)cc3C)n2)CC1=O (stereo not given)
COc1ccccc1-c1ccc2ncc(Nc3cccc(N[S+](C)(=O)[O-])c3)n2n1
Cc1nccn1-c1ccccc1CNC1CCC2(CCNCC2)CC1
COC(=O)[C@H](NC(=O)[C@@H]1C[C@@H](NS(=O)(=O)c2cccc(C(F)(F)F)c2)CCN1C(=O)CCC(=O)O)C(C)C
C=CCNC(=O)[C@@H]1Cc2cn(Cc3ccncc3)c3cccc(c23)[C@H](CC(C)C)N1
COc1cccc(CN2C[C@@H]3C(C(=O)O)[C@@H]3C2)c1OCCn1ccnc1 (stereo not given in full)
COC(=O)CO[C@@H]1CO[C@H]2[C@@H]1OC[C@@H]2NC(=O)Nc1cccc(C(F)(F)F)c1
c1cc(-c2n[nH]c(CNC3CCC4(CCNCC4)CC3)n2)ccn1
COCC(=O)N1CCc2nc(N(C)CCc3ccncc3)[nH]c(=O)c2CC1
O=C1CC(C(=O)O)C2(CCN(c3cc(C(=O)O)c4ccccc4n3)CC2)N1 (stereo not given)
O=C1Nc2ccc(/C=C/c3ccccc3)cc2C(=O)N2CC[C@H](NS(=O)(=O)c3cccs3)[C@@H]12
COC(=O)c1ccc2nc(C[C@@H]3C[C@@H](C(C)C)[C@H](CNCc4ccccc4F)C=C3C)[nH]c2c1
CCCCc1cc(C[C@@H]2C[C@H](NC(=O)NCC)C2(C)C)no1
COCC(=O)N1CC[C@@H](CC(=O)O)[C@@H](CC2=NCCc3cc(OC)ccc32)C1
O=C(Nc1cccnc1)N1CCOC[C@H](Oc2ccccc2)C1
c1c(CC2CCCCC2)nnn1[C@H]1CO[C@H]2[C@@H]1OC[C@@H]2NCC1CCCCC1
O=C(Nc1ccc(F)cc1)N1C[C@@H]2OCC(=O)N(Cc3ccc(OC(F)(F)F)cc3)[C@@H]2C1
O=C(Nc1ccc(Oc2ccccc2)cc1)N[C@H]1CO[C@H]2[C@@H]1OC[C@H]2OC(=O)Nc1cccc(C(F)(F)F)c1
Cc1cc(C(=O)N[C@@H]2C[C@H](Cn3cc(C4CC4)nn3)[C@@H](O)[C@H]2O)no1
Cc1cc(-c2ccccc2)nc(CN2CC[C@@](O)(C3CCC3)[C@H](C)C2)n1
CCOCCN1C(=O)COC[C@@H]1[C@H](O)c1ccc(NC(=O)Cc2ccccc2)cc1
COCC(=O)N[C@H]1C[C@H]2C(=O)NC[C@@H](CCC(=O)N3CCN(c4ccccn4)CC3)N2C1
COc1ccc(OC)c(S(=O)(=O)N2CCCC(Cn3c(C)nc4cccnc43)C2)c1 (stereo not given)
O[C@@H]1C[C@@H](c2nc(-c3ccc4c(c3)OCO4)no2)N(Cc2cc3ccccc3o2)C1
CC1=C[C@@H](CNC(=O)COCC(=O)O)[C@H](C(C)C)C[C@H]1Cc1nc2ccc(C)cc2[nH]1
NCCn1cc(C(=O)NCCS(=O)(=O)N2CCCC2)nn1
C=CCN1CCN(C(=O)[C@@H]2Cc3c[nH]c4cccc(c34)[C@H](CC(C)C)N2)CC1
COc1ccc(-c2noc([C@@H]3C[C@H](NCc4ccc(N(C)C)cc4)CN3C)n2)cc1
COc1cc(F)cc(-c2cnc3[nH]cc(CC(=O)NCc4cccnc4)c3c2)c1
Oc1cccc(Nc2cnc3ccc(-c4ccc(F)cc4)nn23)c1
CCc1ccc(-c2nc(C3CC(=O)N(c4ccc(C)cc4)C3)no2)cc1 (stereo not given)
COc1ccc([C@@H](NC(=O)c2ccc3cccc(F)c3n2)C2CC(O)C2)cn1 (stereo not given in full)
COc1ccc(Nc2cc3c(cn2)CN(CCc2ccccc2)CCN3)cc1
COc1ccc(-c2noc([C@@H]3Cc4nc[nH]c4CN3C(=O)Nc3ccc(C)cc3)n2)cc1
CCOC(=O)N1CCN(C(C(=O)O)c2ccc(OC)nc2OC)CC1 (stereo not given)
O=C(O)CCC(=O)N1Cc2[nH]cnc2C[C@H]1C(=O)NC1CCCCC1
CO[C@H]1[C@H](NC(=O)COc2ccccc2)c2ccccc2C12CCNCC2
COc1ccc(-c2cc(N3CCCC(NC(=O)c4cccn4C)C3)n[nH]2)cc1 (stereo not given)
CC1=C[C@@H](CNC(=O)c2cncnc2)[C@H](C(C)C)C[C@H]1CC(=O)N(C)Cc1ccccc1
CCOCC(=O)N1CCC(N2CC3CC(C2)[C@H]2CCCC(=O)N2C3)CC1 (stereo not given in full)
NC(=O)c1cccc(-c2cc3c(cn2)CN(Cc2ccncc2)CCN3)c1
Cc1ccc(-c2noc([C@@H]3Cc4nc[nH]c4CN3Cc3ccccc3)n2)cc1
Cn1cc(-c2cnc(NC(=O)c3c[nH]c4ccccc34)c3c2CCO3)cn1
O=C(NCCc1ccc(Cl)cc1)c1nc(-c2cc(Cl)cc(Cl)c2)c2ccccn12
CCCNC(=O)N(C1CCOCC1)C1CCN(C(=O)Nc2c(F)cccc2F)CC1
O=C(Cc1c[nH]c2ncc(-c3ccsc3)cc12)NCc1cccnc1
Cc1ccccc1-c1cnc2n[nH]c(-c3ccccc3)c2n1
CC1(COc2cccnc2)COc2ccc(C(=O)Nc3ccc4[nH]ccc4c3)cc2N1 (stereo not given)
O=C(NCCc1cnc[nH]1)C1CCN(C2CCCCC2)CC1
Cc1ccccc1NC(=O)c1cnc2c(c1)N(Cc1ccccc1)CCC2
C=CCCC(CN1CCCOCC1)Oc1ccc(-c2ccccc2)nn1 (stereo not given)
COCCc1noc(CN(C)c2cc(C(C)C)nc3ccnn23)n1
CCC(=O)N1CCC(Cc2nc(-c3ccccc3)n[nH]2)CC1
Cc1cc(C(=O)N[C@H](C)c2c(-c3ccc(Cl)cc3)noc2C(=O)O)c(C)o1
CC(=O)Nc1ccc(CN2CCC(N3CCCCCC3=O)CC2)cc1
CC[C@H]1CN(C(=O)C(C)(C)C)CC[C@H]1CC(=O)NCCSC
O=c1[nH]c(-c2ccc(F)cc2)nc2c1CCN(S(=O)(=O)c1cccs1)C2
O=C(O)c1cncc(N2CCC3(CC2)CNC(C(=O)O)C3)n1 (stereo not given)
COc1cccc(CN2CCOC[C@H](Oc3cccnc3)C2)c1
O=C(O)[C@H]1C[C@@H](C(=O)NCc2ccccn2)CN(CC2CC2)C1
O=C(CN1C(=O)NC(c2ccccc2Cl)C2=C1COC2=O)Nc1ccc(F)c(Cl)c1 (stereo not given)
COc1ccc(CN2CCNc3cnc(Nc4ccccc4)cc3C2)cn1
Cc1noc([C@@H](C)NC(=O)Nc2cccnc2)c1C(=O)O
O=C(CCn1nnc(-c2ccccc2)n1)N1CCCC2(CCNCC2)CC1
CC(C)CCNC1(Cc2cc(CN3CCOCC3)on2)COC1
Cc1noc([C@@H]2CNC[C@H]2CO)n1
O=C(NCc1cccnc1)[C@@H]1C[C@@H](c2ccc(F)cc2)N(Cc2ccccc2)C1
CC1=C[C@@H](CC#N)[C@H](C(C)C)C[C@H]1CC(=O)NC1CC1
c1cncc(Nc2cc3c(cn2)CN(Cc2ccc4[nH]ccc4c2)CCN3)c1
COc1ccc(-c2cc(-c3cccc(C(N)=O)c3)cn3cncc23)cc1
NC(=O)Cc1c[nH]c2ncc(-c3ccc(F)cc3)cc12
O=c1c2nc(NCc3ccccc3)ccc2ncn1Cc1ccccn1
CCCS(=O)(=O)N1CCC(Oc2nccnc2N2CCOCC2)C1 (stereo not given)
CCCCCC(=O)Nc1nc2c(s1)C[C@@H]1[C@](C)(CO)[C@H](O)CC[C@@]1(C)[C@@H]2CC(=O)NCc1ccccc1
CC[C@H]1CN(S(=O)(=O)c2c(C)noc2C)CC[C@H]1CC(=O)NCc1ccco1
CC(C)c1noc([C@@H]2C[C@H](NC(=O)Nc3ccc(F)cc3)CN2C)n1
COCCNC(=O)C[C@@H]1C[C@H]2O[C@H](CNC3CCCCC3)[C@@H](O)[C@H]2O1
O=C(CSc1ccncc1)N1CCN2C(=O)N(Cc3ccccc3)C(=O)[C@H]2C1
OC[C@H]1C[C@@H](NCc2cccc3c2OCO3)[C@H](O)[C@@H]1O
c1ccc(-c2cnc(Nc3ccncc3)c3c2CCO3)cc1
CCC[S+](=O)([O-])N1CCN(C(=O)N2CC3CC(C2)[C@H]2CCCC(=O)N2C3)CC1 (stereo not given in full)
O=C(O)c1cc(-c2cccc(CO)c2)cc(S(=O)(=O)N2CCOCC2)c1
COc1ccc(C2Cn3nnc(C(=O)N4CCN(C(=O)c5cc(F)ccc5Cl)CC4)c3CO2)cc1 (stereo not given)
